Hits are enriched below; roughly 2.9% of the tested compounds scored in any of these assays.
FAS-TE inh: blocks the thioesterase domain of human fatty acid synthase. P49327. recombinant FAS-TE, OMFH fluorogenic substrate, fluorescence endpoint. inhibition, % at 15 µM. 0.67% of 360,000 active. AID 602261;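 active = compounds whose normalised, plate-corrected inhibition of enzyme fluorescence in the single-dose primary screen is 50% or more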;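 note: 0% = DMSO with enzyme and 100% = substrate without enzyme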
SMARCA2 activ: SMARCA2 function activation, primary screen | activation, % at 9.1 µM | 1% of 370,000 active | MG213 cells, MMTV-luciferase reporter, dexamethasone, overnight; in the data active = activation above about 7.8%;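 note: 0% = vehicle wells and 100% = reference activator wells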
proKLK7 act: activates the human kallikrein-7 zymogen. P49862. purified proKLK7, EDANS-DABCYL substrate fluorescence; 100% is mature enzyme control, 0% vehicle. activation, % at 7 µM. 0.9% of 370,000 active. AID 652039;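 active = activation above the mean of all tested compounds plus 3 SD, computed per campaign excluding outliers beyond control limits, cut at about 13% in these data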
Target sequence (P49862 whole entry, looked up): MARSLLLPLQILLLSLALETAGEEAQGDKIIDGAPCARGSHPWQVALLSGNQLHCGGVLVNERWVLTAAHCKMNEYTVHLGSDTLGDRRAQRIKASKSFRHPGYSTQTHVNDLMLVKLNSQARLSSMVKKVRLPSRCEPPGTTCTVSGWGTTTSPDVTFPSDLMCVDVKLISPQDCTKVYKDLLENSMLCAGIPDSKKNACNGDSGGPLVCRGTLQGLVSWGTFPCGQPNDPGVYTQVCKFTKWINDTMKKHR
FXN GAA850 act: frataxin GAA850 promoter activation; HEK293 lucGAA850 FXN promoter luciferase reporter, 24 h; percent of 10 µM SAHA response; activation, % at 6 µM; 0.56% of 360,000 active; AID 540364;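 active = activation above the average of all compounds screened plus 3 SD, cutoff fixed separately per campaign, cut at about 7.5% in these data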;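 note: 0% = DMSO wells and 100% = 10 µM SAHA wells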
KLK7 act conf: confirmation of human kallikrein-7 zymogen activators. shares compounds with proKLK7 act. purified proKLK7, EDANS-DABCYL substrate fluorescence; scaled: vehicle 0, mature enzyme 100. activation, % at 7 µM. 68% of 3,200 active. AID 686949;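 active = activation, as change over the incubation, above the mean of all tested compounds plus 3 SD, cut at about 13% in these data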
EDANS-DABCYL int: counter-screen for kallikrein-7 activators: EDANS-DABCYL optical interference; shares compounds with proKLK7 act; EDANS-DABCYL substrate fluorescence interference, no enzyme, 4 h; solvent 0%, active enzyme control 100%; activation, % at 7 µM; 80% of 3,200 active;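 active = activation above the all-compound mean plus 3 SD, ignoring values outside control-based bounds, cut at about 4.8% in these data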;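 note: value is the 4 h activation minus the activation read at time zero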
K7 EDANS ctr: counter-screen for kallikrein-7 activators: EDANS-DABCYL interference, dose response; shares compounds with proKLK7 act; EDANS-DABCYL peptide fluorescence interference, no enzyme; EC50, µM; 20% of 250 active; AID 720493;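 active = compounds that raise the fluorescence signal in this interference counterscreen, with EC50 at or below 10 µM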;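 note: intact quenched peptide substrate alone read at 355 nm excitation and 520 nm emission; signal is fluorescence gain from T0 to T4 after four hours at room temperature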
* = called active by the depositor; x = no result shown.

SMILES | FAS-TE inh | SMARCA2 activ | proKLK7 act | FXN GAA850 act | KLK7 act conf | EDANS-DABCYL int | others
O=C(Nc1nccs1)c1cc(S(=O)(=O)N2CCCCC2)ccc1Cl | -1 | 0 | -1 | 0 | x | x
NCCCn1c(C(=O)c2ccc(Cl)cc2)c2ccc([N+](=O)[O-])cc2[n+]1[O-] | -22 | 6 | 0 | -2 | x | x
Cc1coc2c1c(C)cc1oc(=O)c(CC(=O)N[C@@H](C)C(=O)O)c(C)c12 | -2 | 4 | 29* | 1 | 24* | 27*
COc1ccc(OC)c(C2NC(=O)NC(C)=C2C(=O)OC2CCCCC2)c1 (centres undefined) | 7 | -2 | 19* | 2 | -2 | 1
COc1ccc(CNC(=O)c2ccc3c(c2)N(C)CCS3)cc1 | 2 | 0 | 35* | -1 | 8 | 33*
O=c1[nH]c2cc3c(cc2cc1C(c1nnnn1CC1CCCO1)N1CCCC1)OCO3 (centres undefined) | -8 | -2 | 15* | 1 | 9 | 9.4*
Cc1ccc2c(=O)n3c(nc2c1)C(CC(C)C)NC(=O)c1cccnc1-3 (centres undefined) | -6 | -2 | 0 | 0 | x | x
CCCCc1cc(=O)oc2cc(OCC(=O)N(CC)CC)c(Cl)cc12 | 3 | -1 | 0 | 2 | x | x
O=C(CC(SCCO)c1ccc2c(c1)OCO2)c1ccco1 (centres undefined) | -4 | 4 | 17* | 2 | 48* | 46*
COc1ccc(-c2cc(-c3ccccc3)nc(=O)[nH]2)cc1 | -3 | -4 | 62* | 1 | 31* | 46*
O=C(Nc1nc2c(s1)CN(Cc1ccccc1)CC2)c1cccc(S(=O)(=O)N2CCc3ccccc32)c1 | -55 | -5 | 640* | -3 | 21* | 18*
Cc1ccc(S(=O)(=O)c2c(N)n(CCCO)c3nc4ccccc4nc23)cc1 | 11 | 1 | 14* | 2 | -46 | -48
COc1ccc(/C=C(/CC(=O)NCc2ccc(Cl)cc2)c2nc3ccccc3s2)cc1 | 22 | -1 | 28* | 2 | 68* | 57* | K7 EDANS ctr=2.4*
CC(C)CNC(=O)COC(=O)c1cc(Cl)cc(Cl)c1N | 0 | 1 | 21* | 1 | -9 | -16
CN(C)N1C(N)=C(C#N)C(c2ccc3c(c2)OCO3)C2=C1CCCC2=O (centres undefined) | -6 | 1 | 0 | 1 | x | x
COc1cc2c(C#N)c(N3CCN(C)CC3)nc(N)c2c(N)n1 | -6 | 1 | 65* | 0 | 48* | 61*
CCN1CCN(Cc2c(O)ccc3c(=O)c(-c4ccccc4OC)coc23)CC1 | -11 | 1 | 50* | 2 | 73* | 78*
COc1cc2c(cc1/C=C/C(=O)O)OC(C)C2 (centres undefined) | -4 | 1 | 64* | 0 | 64* | 74*
O=C(NCCCN1CCCC1=O)c1cc(S(=O)(=O)N2CCN(c3ccccc3)CC2)ccc1Cl | -2 | -2 | 0 | 0 | x | x
O=C1NC(c2ccco2)Nc2ccccc21 (centres undefined) | -4 | 1 | 16* | 1 | 17* | 18*
CN1CCN(C(=O)c2ccccc2NC(=O)c2sc3ccccc3c2Cl)CC1 | -4 | 3 | -1 | 2 | x | x
COc1ccc(C(=O)Nc2ccc(NC(=O)C3CCCCC3)nc2)cc1 | -4 | -3 | 0 | 0 | x | x
CC(C)c1ccc(NC(=O)c2ccc(Br)o2)cc1 | 9 | 3 | 0 | -1 | x | x
CCCCNC(=O)C1CC(c2cccc([N+](=O)[O-])c2)=NO1 (centres undefined) | 33 | 6 | 0 | 1 | x | x
COc1cc2c(C)nc3c(c(C)nn3-c3ccccc3)c2cc1OC | 3 | -2 | -1 | 0 | x | x
CCNc1nc(NCC)nc(Oc2ccc(OCC)nn2)n1 | -10 | 3 | 0 | 3 | x | x
Cc1nc(C)c(-c2csc(Nc3cccc(O)c3)n2)s1 | 3 | 3 | 1 | 1 | x | x
Cc1cc2ccccc2c(=O)n1CC(=O)NC1CCCCCC1 | -1 | -2 | 0 | 2 | x | x
Cc1cccc(C=Nc2ccccc2C(N)=O)c1 | -3 | 2 | 13* | -2 | 28* | 22* | K7 EDANS ctr=>69
